From PubChem BioAssay AID1159580 (chemical genetic matrix, 2015)
“And” between values parts separate entries of the source, which are not always exact repeats. Equal values may be shown once. Hit rate of the full screen: of about 5,500 compounds, about 2,000 (36%) were called active. Inconclusive results (about 18%) are left out. Rule as the data show it: active = normalized growth mostly below about 0.91 (no sharp cut-off); inconclusive = no clear call, values can overlap the other calls; inactive = mostly above about 0.92. The list shows a part of the results.

Assay: chemical genetic growth profiling, strain panel (AID 1159580);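 also: tested at 20 µM; growth read once vehicle control cultures reached saturation at 30 °C; 1 = growth at the plate median or of vehicle wells; lower values mean less growth of the strain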
Conditions: S. cerevisiae deletion strains, growth OD

Measured: normalized growth

C[C@@H]1CC2C3CCC4=CC(=O)C=C[C@]4(C)[C@@]3(F)[C@@H](O)C[C@]2(C)[C@@]1(O)C(=O)COP(=O)(O)O (stereo partly drawn)
inactive: locus YAL021C, strain ccr4, active compounds read low 0.961 | locus YAL026C, strain drs2, active compounds read low 0.985 | locus YAL030W, strain snc1, active compounds read low 0.996 | locus YBL061C, strain skt5, active compounds read low 0.978 | locus YBR009C, strain hhf1, active compounds read low 0.976 | locus YBR021W, strain FUR4, active compounds read low 1.02 | locus YBR023C, strain chs3, active compounds read low 0.981 | locus YBR171W, strain sec66, active compounds read low 0.944 | locus YBR229C, strain ROT2, active compounds read low 1 | locus YBR231C, strain swc5, active compounds read low 0.955 | locus YBR279W, strain paf1, active compounds read low 0.989 | locus YCL011C, strain gbp2, active compounds read low 0.997 | locus YCL016C, strain dcc1, active compounds read low 1.02 | locus YCL029C, strain bik1, active compounds read low 1.01 | locus YCL061C, strain MRC1, active compounds read low 0.971 | locus YCL069W, strain vba3, active compounds read low 0.996 | locus YCR088W, strain abp1, active compounds read low 0.975 | locus YDL005C, strain med2, active compounds read low 0.987 | locus YDL035C, strain GPR1, active compounds read low 1.03 | locus YDL040C, strain nat1, active compounds read low 0.964 | locus YDL074C, strain BRE1, active compounds read low 1.02 | locus YDL101C, strain DUN1, active compounds read low 1.01 | locus YDL134C, strain PPH21, active compounds read low 1.02 | locus YDL185W, strain tfp1, active compounds read low 1 | locus YDL192W, strain arf1, active compounds read low 1.01 | locus YDR001C, strain nth1, active compounds read low 0.94 | locus YDR069C, strain doa4, active compounds read low 0.942 | locus YDR101C, strain arx1, active compounds read low 0.996 | locus YDR137W, strain rgp1, active compounds read low 0.97 | locus YDR159W, strain sac3, active compounds read low 0.961 | locus YDR162C, strain NBP2, active compounds read low 1.02 | locus YDR195W, strain ref2 0.936 | locus YDR297W, strain sur2, active compounds read low 0.979 | locus YDR318W, strain mcm21, active compounds read low 0.992 | locus YDR334W, strain swr1, active compounds read low 0.943 | locus YDR335W, strain msn5, active compounds read low 0.949 | locus YDR388W, active compounds read low 1 | locus YDR392W, strain spt3, active compounds read low 1.06 | locus YDR502C, strain sam2, active compounds read low 1.01 | locus YEL003W, strain gim4, active compounds read low 0.98 | locus YEL037C, strain rad23, active compounds read low 0.978 | locus YEL061C, strain CIN8 (second series), active compounds read low 0.961 | locus YEL061C, strain CIN8, active compounds read low 1.01 | locus YER015W, strain faa2, active compounds read low 0.98 | locus YER016W, strain bim1, active compounds read low 1.02 | locus YER110C, active compounds read low 1.01 | locus YER111C, strain swi4, active compounds read low 0.98 | locus YER155C, strain BEM2 (second series), active compounds read low 0.972 | locus YER155C, strain BEM2, active compounds read low 1.01 | locus YER167W, strain BCK2, active compounds read low 1.01 | locus YFR010W, strain ubp6, active compounds read low 0.936 | locus YGL078C, strain dbp3, active compounds read low 1.01 | locus YGL086W, strain mad1, active compounds read low 1.02 | locus YGL167C, strain pmr1, active compounds read low 0.954 | locus YGL173C, strain kem1, active compounds read low 1 | locus YGL227W, strain vid30, active compounds read low 0.972 | locus YGL240W, strain doc1, active compounds read low 0.957 | locus YGL248W, strain PDE1, active compounds read low 0.998 | locus YGL253W, strain hxk2, active compounds read low 0.99 | locus YGR135W, strain pre9, active compounds read low 1 | locus YGR229C, strain SMI1, active compounds read low 1.01 | locus YGR252W, strain gcn5, active compounds read low 0.929 | locus YHR013C, strain ard1, active compounds read low 1 | locus YHR027C, strain rpn1, active compounds read low 0.982 | locus YHR030C, strain SLT2, active compounds read low 1.01 and 0.995 | locus YHR079C, strain IRE1 (second series), active compounds read low 0.992 | locus YHR079C, strain IRE1, active compounds read low 1 | locus YHR094C, strain hxt1, active compounds read low 1 | locus YHR129C, strain ARP1, active compounds read low 1.01 | locus YHR142W, strain chs7, active compounds read low 0.976 | locus YHR200W, strain rpn10, active compounds read low 1 | locus YIL066C, strain RNR3, active compounds read low 1.03 | locus YIL073C, strain SPO22, active compounds read low 1.02 | locus YIL125W, strain kgd1, active compounds read low 0.994 | locus YIR030C, strain dcg1, active compounds read low 1.01 | locus YJL092W, strain hpr5, active compounds read low 0.987 | locus YJL095W, strain BCK1 (second series), active compounds read low 0.982 | locus YJL095W, strain BCK1, active compounds read low 1.01 and 0.997 | locus YJL115W, strain asf1, active compounds read low 0.959 | locus YJL129C, strain trk1, active compounds read low 0.942 | locus YJL134W, strain LCB3, active compounds read low 1.01 | locus YJL154C, strain vps35, active compounds read low 0.952 | locus YJL164C, strain tpk1, active compounds read low 1.02 | locus YJL166W, strain qcr8, active compounds read low 0.917 | locus YJL168C, strain set2, active compounds read low 0.992 | locus YJL187C, strain SWE1 (second series), active compounds read low 1.01 | locus YJL187C, strain SWE1, active compounds read low 0.988 | locus YJR043C, strain POL32, active compounds read low 1.02
